Screening results: PubChem, several laboratories
Peg3 prom inh: Peg3 promoter-driven luciferase inhibitors, primary screen, cell-based, HeLa, luciferase luminescence; HeLa PEG-Prom luciferase reporter, overnight; inhibition, % at 20 µM; actives 1.7% (n = 360,000);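 active = inhibition of at least 50% at 20 µM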
PAX8 reporter: inhibitors of PAX8-driven TPO luciferase reporter, primary screen, RMG-I cells, single concentration | actives 1.2% (n = 360,000) | SteadyGlo, 24 h | inhibition, % at 12.6 µM;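 active = mean replicate inhibition at least 60% with every replicate also reaching 60%; inconclusive = only one of the two criteria is met; inactive = mean below 60% and not all replicates reaching 60%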;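 note: luciferase light reporting Pax8 driven TPO promoter activity; plate controls were median of neutral control wells for no effect and mitoxantrone controls for full effect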
Shn3 inh set2: reduction of Shn3 3'UTR firefly luciferase signal, primary screen, Schnurri-3 inhibitor project, cell-based, Clone20 osteoblasts, set 2; Clone20 osteoblast Shn3 3'UTR firefly luciferase, 24 h; inhibition, % at 12.5 µM; actives 0.52% (n = 360,000);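 active = mean inhibition of at least 75% with every replicate also reaching 75%; inconclusive = mean inhibition at least 75% but some replicate below; inactive = mean inhibition below 75%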;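 note: 0% = median of neutral control wells and 100% = pilot-screen positive control compound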
EWS-Fli block: EWS/Fli-driven NR0B1 reporter inhibitors, primary screen, A673 cells, NR0B1 luciferase, luminescence, MLPCN library; inhibition, % at 12.6 µM; AID 651661, 2012; viability-normalised; actives 0.67% (n = 350,000);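 active = mean inhibition of at least 50% after viability correction, with every replicate also passing that limit; inconclusive = mean reaches 50% but only one of two replicates passes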;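 note: firefly luciferase signal divided by Alamar Blue viability fluorescence both relative to DMSO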
MITF TRPM1 inh: inhibitors of MITF-dependent TRPM1 promoter reporter, primary screen, cell-based, SK-MEL-5, single point, luciferase; SK-MEL-5 TRPM1 promoter luciferase, 24 h; actives 0.83% (n = 330,000); inhibition, % at 12.5 µM;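 active = mean inhibition across replicates of 60% or more, whatever share of single replicates reaches that level; inconclusive = some that reach 60%, reason not given; inactive = mean inhibition across replicates below 60%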
ABHD5-PLIN5 inh: ABHD5-PLIN5 interaction inhibitors, primary screen, cell lysate, split luciferase complementation, luminescence; Perilipin-5 (Homo sapiens) + 1-acylglycerol-3-phosphate O-acyltransferase ABHD5 (Homo …; Split G. princeps luciferase complementation, 4 h; actives 0.78% (n = 360,000); AID 602281, 2012; inhibition, % at 4 µM;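 active = inhibition above the mean inhibition across every tested compound plus 3 SD, cut at about 22% in these data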;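 note: 0% = DMSO only wells and the 100% control is not disclosed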
Target sequence (Q00G26 whole entry, looked up): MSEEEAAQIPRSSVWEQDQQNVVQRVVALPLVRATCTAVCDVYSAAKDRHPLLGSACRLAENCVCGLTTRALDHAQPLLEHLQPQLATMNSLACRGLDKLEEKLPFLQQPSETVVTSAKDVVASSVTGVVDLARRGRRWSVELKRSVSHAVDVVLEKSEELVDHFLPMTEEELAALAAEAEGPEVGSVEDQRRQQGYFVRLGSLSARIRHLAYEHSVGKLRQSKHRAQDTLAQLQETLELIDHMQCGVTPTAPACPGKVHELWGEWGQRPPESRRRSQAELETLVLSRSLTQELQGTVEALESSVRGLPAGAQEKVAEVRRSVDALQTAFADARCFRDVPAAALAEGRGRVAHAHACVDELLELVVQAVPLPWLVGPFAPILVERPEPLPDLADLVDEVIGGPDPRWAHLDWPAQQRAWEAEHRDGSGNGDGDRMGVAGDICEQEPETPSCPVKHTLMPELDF
Target sequence (Q8WTS1 whole entry, looked up): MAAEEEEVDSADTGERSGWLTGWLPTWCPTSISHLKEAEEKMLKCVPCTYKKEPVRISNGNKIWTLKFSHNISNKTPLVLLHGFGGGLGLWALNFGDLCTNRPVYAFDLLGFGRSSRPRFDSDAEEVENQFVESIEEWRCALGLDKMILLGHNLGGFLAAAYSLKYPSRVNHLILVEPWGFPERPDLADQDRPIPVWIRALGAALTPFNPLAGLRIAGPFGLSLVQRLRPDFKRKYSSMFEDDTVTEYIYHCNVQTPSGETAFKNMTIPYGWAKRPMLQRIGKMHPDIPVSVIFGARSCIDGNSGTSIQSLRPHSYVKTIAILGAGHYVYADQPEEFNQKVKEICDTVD
* hit, by the source's call; ? = inconclusive; nt = not tested or not shown. The list is not random: actives were taken first. Their share in the collection is about 3%.

SMILES | Peg3 prom inh | PAX8 reporter | Shn3 inh set2 | EWS-Fli block | MITF TRPM1 inh | ABHD5-PLIN5 inh
CCCCNS(=O)(=O)c1ccc(NC(=O)C(Sc2ccccc2)c2ccccc2)cc1 (stereo not given) | 59.2* | 72.3* | 51.4 | nt | 1.3 | -7.1
CC(C)C(=O)NC(c1ccco1)c1ccc2cccnc2c1O (stereo not given) | 53.1* | nt | 81.3 | nt | 75.6* | 1.8
COc1ccc(/C=C/CN2CCC(C(=O)NC(c3ccc(F)cc3)c3ccc4ccccc4n3)CC2)cc1 (stereo not given) | 102.0* | 53.5 | -22.7 | 23.7 | nt | 14.1
O=C(C1CCCCC1)N1CC2(C1)[C@@H](c1ccccc1)[C@@H](CO)N2Cc1cncnc1 | nt | nt | nt | 1.8 | nt | nt
O=C(Nc1ccccc1)N1CCCCN2[C@@H](CO)[C@@H](c3ccc(C#Cc4ccccc4)cc3)[C@@H]2C1 | nt | 107.3* | nt | 43.1 | nt | nt
CO[C@@H]1CC[C@@H]2CCN(C)C(=O)CCCN(C)C(=O)c3cccc(C#N)c3OC[C@@H]1O2 | nt | -4.6 | nt | -6.2 | nt | nt
Cc1noc(C)c1NC(=O)Nc1ccc2c(c1)CC(=O)N([C@@H](C)CO)C[C@@H](C)[C@H](CN(C)Cc1ccncc1)O2 | nt | 6.4 | nt | -6.8 | nt | nt
Nc1ccccc1C=C1Cc2ccccc2C1=O | -243.6 | -156.0 | -58.1 | -8.1 | -8.6 | 11.1
C=CS(=O)(=O)N(Cc1ccccc1)[C@H](CO)CC(C)C | 5.1 | 6.1 | 0.9 | 9.3 | 6.5 | -5.3
Cc1ccc(Cn2c(=O)sc3ccccc3c2=O)cc1 | -9.1 | nt | 18.6 | nt | -2.8 | -4.7
COc1ccccc1S(=O)(=O)N1CC[C@@H]2[C@H]1c1cc(-c3ccc(F)cc3)ccc1N[C@@H]2CO | nt | 18.9 | nt | 6.4 | nt | nt
COc1ccc(COc2cc(-c3cccc(OC)c3)nc3ccc(NC(=O)c4ccc(OC)cc4)cc23)cc1 | 28.7 | 77.5* | 19.1 | 47.6 | 12.0 | 0.4
CC(/C=N/n1c(-c2ccco2)n[nH]c1=S)=C\c1ccco1 | 15.3 | 10.4 | 3.2 | nt | 17.1 | 1.8
Cc1ccc(S(=O)(=O)Nc2ccc3c(c2)C(=O)N([C@@H](C)CO)C[C@H](C)[C@@H](CN(C)C(=O)c2ccccc2)OCCCC[C@H](C)O3)cc1 | nt | 29.9 | nt | -4.6 | nt | nt
C[C@@H]1CN([C@H](C)CO)C(=O)c2cccc(NC(=O)NC3CCCCC3)c2O[C@@H]1CN(C)S(=O)(=O)c1cccs1 | nt | nt | nt | 0.7 | nt | nt
O=C(C[C@@H]1C[C@H]2c3cc(NC(=O)CC4CC4)ccc3O[C@H]2[C@H](CO)O1)NCc1cccc(F)c1 | nt | nt | nt | -1.3 | nt | nt
CCOC(=O)c1c(NC(=O)COc2ccccc2)sc2c1CC(C)(C)NC2(C)C | 74.7* | 7.9 | 12.4 | -81.6 | 7.3 | -1.1
CCn1c(/C=C/Nc2ccccc2)[n+](CC)c2cc(Cl)c(Cl)cc21 | 103.7* | 31.8 | 88.2* | 68.8* | ? | -3.7
COC(=O)N(C)c1nc2ccccc2s1 | -110.5 | nt | -57.2 | nt | -34.7 | -1.8
CC(C)c1nnc(NC(=O)CCS(=O)(=O)Cc2ccccc2)s1 | -2.6 | -5.8 | -5.0 | -8.6 | 19.6 | -9.7
Cc1nn(C(C)C(=O)c2cccc(Cl)c2)c(C)c1[N+](=O)[O-] (stereo not given) | 5.8 | 2.8 | 11.4 | -5.8 | -1.8 | -0.8
CCOC(=O)N1CCN(C(=O)c2ccc(Cl)c(S(=O)(=O)N3CCOCC3)c2)CC1 | 4.2 | nt | -1.7 | nt | -7.4 | 0.7
Cc1nc(-c2cccc(NC(=O)c3cccc(S(=O)(=O)N4CCCC4)c3)c2)cs1 | 18.2 | -3.3 | 13.2 | 3.0 | -5.1 | 6.3
Cc1noc(C)c1NC(=O)Nc1ccc2c(c1)C(=O)N([C@@H](C)CO)C[C@H](C)[C@H](CN(C)C(=O)Nc1ccc(C(F)(F)F)cc1)OCCCC[C@H](C)O2 | nt | 30.4 | nt | 13.1 | nt | nt
CCOc1cc(/C=C2\C(=O)ON=C2C)ccc1OCc1ccccc1 | 89.5* | -18.0 | 91.3* | nt | 48.7 | -9.7
SMILES | Peg3 prom inh | PAX8 reporter | Shn3 inh set2 | EWS-Fli block | MITF TRPM1 inh | ABHD5-PLIN5 inh
O=C(CCCN1C(=O)/C(=C\c2ccccc2)SC1=S)Nc1ccc(O)cc1 | 83.2* | 76.7* | -9.9 | 3.1 | 16.4 | 8.4
CCCN(CCC)CCCNC(=O)c1cc2cc3ccc(OC)cc3nc2o1 | -12.6 | -4.0 | nt | nt | -38.6 | 5.6
O=C(N/N=C/c1ccc([N+](=O)[O-])o1)c1ccccc1-n1cccc1 | 27.7 | 15.6 | 6.6 | 23.4 | 77.7* | 1.9
Cc1nc(-c2ccc(C(=O)Nc3ccccc3F)cc2)cs1 | 35.4 | -3.6 | 31.6 | 61.1* | 49.1 | 0.3
c1ccc(CN2CCN(c3ncnc4c3[nH]c3ccccc34)CC2)cc1 | 55.8* | nt | 84.8 | nt | 49.1 | 3.1
O=[N+]([O-])c1cccc(N=Nc2ccc(O)cc2O)c1 | -58.8 | 80.6* | 7.7 | -18.2 | -3.5 | 6.8
CC(C)NC(=O)N1[C@H](CO)[C@@H](c2ccccc2)[C@@H]1CN(C)C(=O)c1ccncc1 | nt | 5.0 | nt | 2.4 | nt | nt
COc1ccc(C(=O)c2cc([N+](=O)[O-])ccc2N2CCOCC2)cc1 | 6.7 | 105.0* | -0.6 | 47.7 | 50.0 | -5.8
COc1cccc(NC(=O)Nc2nc(SC)ns2)c1 | -280.5 | -244.4 | -36.7 | -119.1 | -99.5 | 0.9
CO[C@@H]1CN(C)C(=O)c2cc(NC(=O)C3CCC3)ccc2OC[C@H](C)N(C)C[C@@H]1C | nt | -23.7 | nt | -0.3 | nt | nt
CSC1=NC(C(Cl)(Cl)Cl)N=C(c2ccc(C)cc2)N1 (stereo not given) | 8.1 | -8.7 | -7.1 | 59.5* | -3.6 | -2.4
CNc1ccc(Br)cc(C(=O)/C=C/c2cccc(OC)c2OC)c1=O | 7.0 | nt | -30.3 | nt | 12.6 | 21.4
C[C@@H]1CN([C@@H](C)CO)C(=O)c2cc(C#Cc3ccccc3F)cnc2O[C@H]1CN(C)C(=O)C1CC1 | nt | nt | nt | 2.7 | nt | nt
CCCNC(=O)N[C@H]1CC[C@@H](CCn2cc(C3CCCCC3)nn2)O[C@H]1CO | nt | 9.1 | nt | 4.1 | nt | nt
CCO[C@@H]1OC(C(=O)O)=C[C@H](c2coc3ccccc3c2=O)[C@H]1CCCO | 1.7 | 5.1 | -23.1 | -2.0 | 9.4 | -3.8
